Results published in PubChem BioAssay AID778 (Sanford-Burnham Center for Chemical Genomics, 2007).
The campaign covered roughly 96,000 compounds. About 20,000 (21%) were called active. These entries were drawn from the full list. Values without a mark were called inactive.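 Rule for the calls: active = CYP2C19 inhibition above a set limit at 5 µM in the primary screen (cut at about 50% in these data); inactive = the rest.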

Target: Cytochrome P450 2C19 (Homo sapiens) (UniProt P33261)
Assay: blockers of cytochrome P450 2C19 activity – biochemical, luminescence, ADME assay, primary screen (AID 778);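 note: plate controls were negative control wells for no effect and 2.5 mM tranylcypromine positive control for full effect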
Conditions: CYP2C19 Supersomes, luciferin-H EGE luminescence, 30 min; at 5 µM; hits give high values

Chain of Cytochrome P450 2C19 (Homo sapiens) (P33261 whole entry, looked up): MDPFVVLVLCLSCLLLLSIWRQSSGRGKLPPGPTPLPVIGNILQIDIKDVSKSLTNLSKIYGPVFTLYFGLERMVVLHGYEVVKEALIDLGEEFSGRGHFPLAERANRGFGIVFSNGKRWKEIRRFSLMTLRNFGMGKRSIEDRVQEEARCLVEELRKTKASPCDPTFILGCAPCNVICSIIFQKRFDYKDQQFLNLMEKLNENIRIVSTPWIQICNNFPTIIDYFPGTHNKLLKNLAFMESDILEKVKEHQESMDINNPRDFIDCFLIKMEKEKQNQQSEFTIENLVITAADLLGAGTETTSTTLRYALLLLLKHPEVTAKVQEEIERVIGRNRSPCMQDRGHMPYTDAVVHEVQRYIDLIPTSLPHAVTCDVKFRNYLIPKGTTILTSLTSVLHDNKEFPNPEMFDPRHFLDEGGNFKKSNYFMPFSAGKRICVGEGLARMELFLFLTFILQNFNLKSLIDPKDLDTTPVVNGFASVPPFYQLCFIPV

Structure (SMILES) | inhibition
Cc1ccc(Oc2nc3ccccc3n3c(C)nnc23)cc1 | -14.5%
Cc1ccc(S(=O)(=O)NCc2csc(C)n2)c(C)c1 | 13.3%
COc1ccc(C)cc1NC(=O)CSc1nc(SC)ns1 | 35.5%
CCOc1ccc(NC(=O)c2ccccc2NS(C)(=O)=O)cc1 | 16.2%
COc1ccc(CCn2nnnc2C(c2ccccc2)N2CCN(C)CC2)cc1OC (configuration not stated) | 2.7%
O=S(=O)(NCc1cccnc1)c1ccc(Cl)nc1 | 13.3%
Cc1ccc(-n2c(=O)cc(N3CCN(Cc4ccccc4)CC3)[nH]c2=O)cc1 | 1.5%
Cc1cc(C)c(S(=O)(=O)c2ccccc2)c(OC(=O)c2c(F)cccc2Cl)n1 | 12.4%
O=C(O)c1cccc2c1C(=O)N(C1CCCCC1)C2 | -19.3%
COc1ccccc1N1CCN(C(=O)Cn2nnc(-c3cccs3)n2)CC1 | 46.2%
Cc1c(CN2CCC(C)CC2)c(=O)n(-c2ccccc2)n1C | -0.1%
CC(=O)c1c(N)n(C)c(=O)n(C)c1=O | 0.9%
CCN(CC)CCn1c2ccc(Cl)cc2c2nc(C)sc21 | 49.4%
CCCC(=O)Nc1ccc2c(c1)nc1n2CCSC1 | -2.8%
COC(=O)c1ccc(NCC(=O)c2ccccc2)cc1 | 64.3% (active)
CCOC(=O)C1C(=O)OC2(CCCC2)C1C(=O)OCC (configuration not stated) | 23.9%
Cn1c(SCC(=O)NC2CCCCC2)nnc1-c1cc2ccccc2o1 | 44.2%
COc1ccc(NC2CC(=O)N(C)C2=O)cc1 (configuration not stated) | -10.3%
CS(=O)(=O)c1sc2nc(-c3ccccc3)cc(-c3ccccc3)c2c1N | -2.6%
CC1(C)NC(=O)N(CCOc2cccc(Oc3ccccc3)c2)C1=O | 42.5%
CCCc1cc(=O)[nH]c(SCC(=O)OCc2ccccc2)n1 | 55% (active)
CCOC(=O)Nc1ccc(S(=O)(=O)N(C)C(C)C)cc1 | 19.6%
CCCc1nc2oc3c(OCC)ncnc3c2c2c1COC(C)(C)C2 | -9.9%
CCOC(=O)C1CCN(C(=O)COc2cc(C)c(Br)c(C)c2)CC1 | 86.3% (active)
COc1ccc(Nc2nc(=O)[nH]nc2C)cc1 | 5%

Structure (SMILES) | inhibition
Cc1nc2ccccc2c2oc(C(=O)NCC3CCCO3)cc12 (configuration not stated) | -8.4%
Cc1ccc(C(=O)N2CCN(C3CCCCC3)CC2)s1 | 52.8% (active)
COc1cc(Cl)c(S(=O)(=O)N2CCN(Cc3ccc4c(c3)OCO4)CC2)cc1Cl | 36.2%
O=C(Nc1cccc2cccnc12)c1cccc(N2C(=O)CCC2=O)c1 | 22.2%
CC(=O)N1CCN(c2cccc(C)c2C)CC1 | -2.5%
CCOc1ccc(N(CC(=O)NC2CCCCCC2)S(=O)(=O)c2c(C)[nH]c(=O)[nH]c2=O)cc1 | 25.2%
CC1=CC(C)(C)N(C(=O)CSc2nccn2C)c2cc(C)ccc21 | 82.8% (active)
CN1CCN(S(=O)(=O)c2ccc(N3CCN(S(=O)(=O)c4cccs4)CC3)nc2)CC1 | -25.5%
CC1CCCC(NC(=O)CSc2nccn2C)C1C (configuration not stated) | 97.2% (active)
CCOC(=O)c1cccc(NC(=O)CCn2nnc3ccccc32)c1 | 23.3%
Cc1nc(C)c(-c2csc(NCCc3ccccc3)n2)s1 | 39.4%
CN1CC(c2ccccc2)C2(COc3ccccc3C2=O)C12C(=O)Nc1ccccc12 (configuration not stated) | 46.7%
COCCNC(=O)Cn1cc2c(n1)CCCCC2 | -6.8%
O=C(COc1ccc(Br)cc1F)NC1CCN(Cc2ccccc2)CC1 | 22.6%
O=C(OCC(O)C(O)COC(=O)c1ccccc1)c1ccccc1 (configuration not stated) | 83.5% (active)
CCn1c(=N)c(C(=O)NCCCOC)cc2c(=O)n3cccc(C)c3nc21 | -9.8%
O=C(c1cccc(N2CCCC2=O)c1)N1CCOCC1 | -8.7%
Oc1ccc(-c2csc(Nc3cccnc3)n2)cc1 | 78.4% (active)
CCOc1cccc(-n2nnnc2-c2ccc(OC)cc2)c1 | 100% (active)
Cc1sc(NC(=S)NC(=O)c2cccs2)nc1-c1ccc(CC(C)C)cc1 | 4.5%
COc1cc(SC)ccc1C(=O)NCCOc1ccccc1Cl | 94.9% (active)
Cn1c(=O)[nH]c(=O)c2c1nc(N(CCO)Cc1ccccc1)n2Cc1ccccc1Cl | 9.3%
Cc1ccc(NC(=O)CS(=O)CC(=O)N(c2ccccc2)C(C)C(=O)NC2CCCC2)cc1 (configuration not stated) | 9.7%
Cc1ccc(CCNC(=O)C2CCN(S(=O)(=O)N3CCCC3)CC2)cc1 | 12.2%
COC(=O)c1ccccc1NC(=O)CN(Cc1ccc(Cl)cc1)S(C)(=O)=O | 96.6% (active)

Structure (SMILES) | inhibition
c1coc(-c2nc3nc4ccccc4n3nc2-c2ccco2)c1 | -23.4%
CC(=O)C1C(c2ccc(Cl)cc2)NC(=O)NC1(O)C(F)(F)F (configuration not stated) | 39%
Cc1[nH][nH]c(=O)c1N=Nc1ccccc1 | 13.3%
Cc1cc(C)c2nc(NC(=O)C3CCCO3)sc2c1 (configuration not stated) | 14.4%
Cc1cccc(OCCCC(=O)Nc2ccc(S(=O)(=O)N3CCCC3)cc2)c1 | 50.1% (active)
O=C(CCN1C(=O)c2ccccc2C1=O)Nc1cccc(F)c1 | 78% (active)
Cc1cc([N+](=O)[O-])c(-c2ccc(/C=N/n3cnnc3)o2)cc1Cl | 63.7% (active)
O=C(CSc1nnc(-c2cnccn2)n1Cc1ccco1)c1ccc(Cl)c(Cl)c1 | 5.6%
CC(NC(=O)COc1ccccc1)C(=O)NC1=NCCS1 (configuration not stated) | 10.5%
c1ccc(COc2nsnc2N2CCOCC2)cc1 | 98.5% (active)
CN(C)CCCNc1c2c(c(C#N)c3nc4ccccc4n13)CCC2 | 0%
Fc1ccc2nc(Nc3nc4c(s3)CCCC4)sc2c1 | -8.1%
CCCCn1ccnc1C(=O)c1cccc(S(=O)(=O)N2c3ccccc3CC2C)c1 (configuration not stated) | 83.1% (active)
NC(=O)C1CCN(C(=O)c2ccc(-c3ccccc3)cc2)CC1 | 9.6%
Cc1c(C(=O)N2CC(C)OC(C)C2)sc2nc(-c3ccccc3)cn12 (configuration not stated) | 3.7%
CON(C)S(=O)(=O)c1ccc2c(c1)NC(=O)C1CCCN21 (configuration not stated) | 4.3%
CCCCn1nnnc1NCc1cc(OC)c(OC)c(OC)c1 | 79.8% (active)
CCNC(=O)CN(c1ccc(C)cc1)S(=O)(=O)c1ccc(SC)cc1 | 75.6% (active)
O=C(CSc1nnc(-c2ccccn2)n1-c1ccccc1)Nc1ccc2c(c1)OCO2 | 5%
CCNc1nc(SCCOc2ccccc2)nc(N(C)C)n1 | 12.3%
Cc1nc(NC(=O)CCC(=O)O)sc1C(=O)N(C)C | -12.7%
CCN(CC)CC(=O)Nc1nn(-c2ccccc2)nc1C(N)=O | -19.9%
Cc1ccccc1CSc1nnc(-c2ccccn2)n1N | 43.6%
Cc1cc(=O)n(C)c(=O)n1CCCNc1ccccc1 | 18.5%
CO/N=C/c1ccc(N2CCN(C(=O)c3cccc(Cl)c3)CC2)c([N+](=O)[O-])c1 | 33.8%

Structure (SMILES) | inhibition
Cc1noc(C)c1COC(=O)c1cc2ccccc2cc1O | 89.3% (active)
Cc1csc2ncc(C(=O)N(Cc3ccccc3)c3ccccn3)c(=O)n12 | 0.8%
CCCOn1c(-n2nc(C)cc2C)nc2ccccc2c1=O | 47.2%
CCC/C(O)=C1\C(=O)CC(C)(C)CC1=Nc1ccccc1OC | 45.5%
CCN(c1ccccc1)S(=O)(=O)c1ccc(C(=O)Nc2nccs2)cc1 | -4.3%
COC(=O)c1cn(-c2ccccc2)nc1-c1cccnc1 | 30.5%
COc1ccc(NC(=O)c2ccc(OC)cc2)cc1 | -5.6%
O=C(Cn1cnc2c(nnn2-c2ccccc2)c1=O)N1CCC(Cc2ccccc2)CC1 | 43.2%
O=c1[nH][nH]c(C(F)(F)F)c1C=NCc1ccccc1Cl | 93.3% (active)
O=C(COc1ncnc2c(Cl)cc(Cl)cc12)N1CCN(S(=O)(=O)c2ccccc2)CC1 | -6.9%
O=C1c2cccc3cccc(c23)N1CN1CCN(c2ccccn2)CC1 | 1.9%
COc1ccc(N2C(=O)CCC(C(=O)Nc3ccccn3)C2c2ccc(OC)c(OC)c2)cc1 (configuration not stated) | 28.2%
N#CC1=C(N)Oc2n[nH]c(CSc3ccccc3)c2C12C(=O)Nc1ccccc12 (configuration not stated) | 0.5%
CCOC(=O)Cn1c(-c2cccnc2Cl)nc2ccccc21 | -2%
CCn1c(-c2ccoc2C)n[nH]c1=S | 1.3%
O=C(Nc1ccc(F)c(Cl)c1)C1CCN(S(=O)(=O)c2cccnc2)CC1 | 41.7%
Fc1ccc(N2CCN(Cc3cnc(Oc4ccc(Br)cc4)s3)CC2)cc1 | 2.8%
C/C(=N\NC(=O)c1ccccc1C)c1ccc(N2CCOCC2)cc1 | 3.2%
O=C(c1ccc(F)cc1)c1c[nH]c(C(=O)NCc2cccnc2)c1 | 65.3% (active)
C[C@H](NC(=O)NCCc1ccccc1)C(=O)O | -17.1%
O=C1Nc2cc(Cl)c(Cl)cc2N(O)N1c1cc(Cl)cc(Cl)c1 | -1.7%
CCC(=O)N(Cc1ccccc1)c1ccccn1 | -5.8%
